# Experimental data as given in paper PMC5540273 (PLoS ONE, 2017).
# Tested on: STK39
# Conditions: concentration: 1 μM, replicates: in singlicate; n = 1
# 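Also: KINOMEscan kinase panel screen.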
row,SMILES,%Inh [%]
1,[2H]C([2H])(c1cccc(C(F)(F)F)c1C)n1ccn2c(=O)nc(N3CCOCC3)cc12 [GSK2336394],1
2,N#Cc1c(N2CCOCC2)sc(-c2ccn[nH]2)c1-c1ccc(Cl)cc1,17
3,CN(C1=C(c2ccccc2)C(=O)NC1=O)c1ccccc1 [SB-334860],5
4,Cc1cn2c(=O)cc(N3CCOCC3)nc2n1Cc1cccc(Cl)c1Cl [GSK2334006],17
5,Fc1ccc(-c2ncn(CCCN3CCOCC3)c2-c2cccnc2)cc1 [SB-211743],0
6,O=c1cc(N2CCOCC2)nc2n(Cc3cccc(F)c3)ccn12 [GSK2297430],0
7,O=C(Nc1cccc(-c2nn3ncccc3c2-c2ccnc(Nc3cccc(C(F)(F)F)c3)n2)c1)c1c(F)cccc1F [GSK299495],15
8,Cc1c2ccc(N(C)c3ccnc(Nc4cccc(S(N)(=O)=O)c4)n3)cc2nn1Cc1ccccc1.Cl.Cl [GW787226],0
9,O=C(Nc1n[nH]c2cc(-c3cccc(F)c3)ccc12)C1CC1 [SB-735464],0
10,CCCCCc1nc2c(N)ncnc2n1CCCCC [SKF-97255],7
11,Cc1ccc(C(=O)NCC(N)=O)cc1-n1c(C)cc(OCc2ccc(F)cc2F)c(Br)c1=O,0
12,NCC(NC(=O)c1cc(-c2cn[nH]c2)c(-c2ccnc3[nH]ccc23)s1)c1ccccc1.O=C(O)C(F)(F)F.O=C(O)C(F)(F)F (stereo not drawn) [GSK1325775],9
13,COc1ccc(Nc2nccc(N3CCC(NC(=O)Nc4cccc(C(C)=O)c4)C3)n2)cc1 (stereo not drawn) [GSK1379731],0
14,COCCNC(=O)c1ccc(-c2cc(C(=O)NC3CC3)cc(F)c2C)cc1 [GW868318],16
15,COC(=O)Nc1nc2cc(Oc3ccc(NC(=O)Nc4cc(F)ccc4F)cc3)ccc2[nH]1.Cl [GW701424],7
16,O=C(c1ccc(-c2cc(-c3c[nH]nc3-c3ccccn3)ccn2)cc1)N1CCOCC1 [GW812171],18
17,NS(=O)(=O)c1cccc(-c2ccc3nccc(-c4cccc(S(N)(=O)=O)c4)c3c2)c1 [GW867253],0
18,CN1c2ccc(CNc3ccc(F)cc3)cc2-c2c(cnn2C)S1(=O)=O,0

row,SMILES,%Inh [%]
1,O=c1cc(N2CCOCC2)nc2n(Cc3cccc(C(F)(F)F)c3)ccn12 [GSK2297543],0
2,Nc1nccc(-c2c(-c3ccc(F)cc3)ncn2C2CCN(CC(F)(F)F)CC2)n1 [SB-236560],0
3,O=c1cc(N2CCOCC2)nc2n(Cc3cccc(Cl)c3Cl)c(C3CC3)nn12 [GSK2358994],0
4,Fc1ccc(-c2ncn(CCCN3CCOCC3)c2-c2ccccn2)cc1 [SB-211742],0
5,CC(C)Oc1ccc2c(-c3ccnc(Nc4ccc(N5CCN(C)CC5)cc4)n3)cnn2n1 [GW696155],89
6,COc1ccc(COc2cc(-n3cnc4ccccc43)sc2C(N)=O)cc1 [GSK1024304],0
7,C[C@@H](Oc1cc(-n2cnc3ccc(NC(=O)NC(C)(C)C)cc32)sc1C(N)=O)c1ccccc1Cl [GSK346294],0
8,Cl.Nc1ncnc2occ(-c3ccc(NC(=O)Nc4cc(C(F)(F)F)ccc4F)cc3)c12 [SB-707548],14
9,COc1cc2c(cc1OCCN1CCN(C)CC1)ncc1c3ccc(C#N)cc3[nH]c21,11
10,O=C(NCCNc1ccnc(Nc2ccc(F)cc2)n1)Nc1ccccc1F [GSK1379880],3
11,O=C(NCCNc1ccnc(Nc2ccc(F)cc2)n1)c1cc2ccccc2s1 [GSK1379874],0
12,COc1cc2ncn(-c3cc(OCc4sccc4Cl)c(C(N)=O)s3)c2cc1OC [GSK448459],0
13,Cc1cccc(-c2nc(-c3ccc(S(C)(=O)=O)cc3)sc2-c2ccncc2)c1,15
14,CCc1nc(-c2cccc(C)c2)c(-c2ccnc(NCc3ccccc3)c2)s1,0
15,c1ccc(-c2cc(-c3c[nH]nc3-c3ccccn3)ccn2)cc1 [GW576604],2
16,COc1cc(Nc2nccc(N3CCC(NC(=O)c4cccc(NC(C)=O)c4)C3)n2)cc(OC)c1OC (stereo not drawn) [GSK1379754],0
17,Cn1ccc2ncnc(Oc3ccc(NC(=O)Nc4ccncc4)c(Cl)c3)c21,100
18,Cl.Oc1cccc(Nc2ccnc3cc(-c4ccncc4)ccc23)c1 [GW494601],1

# Tested on: SYK
# Conditions: concentration: 1 μM, replicates: in singlicate; n = 1
row,SMILES,%Inh [%]
1,[2H]C([2H])(c1cccc(C(F)(F)F)c1C)n1ccn2c(=O)nc(N3CCOCC3)cc12 [GSK2336394],42
2,N#Cc1c(N2CCOCC2)sc(-c2ccn[nH]2)c1-c1ccc(Cl)cc1,16
3,CN(C1=C(c2ccccc2)C(=O)NC1=O)c1ccccc1 [SB-334860],32
4,Cc1cn2c(=O)cc(N3CCOCC3)nc2n1Cc1cccc(Cl)c1Cl [GSK2334006],21
5,Fc1ccc(-c2ncn(CCCN3CCOCC3)c2-c2cccnc2)cc1 [SB-211743],32
6,O=c1cc(N2CCOCC2)nc2n(Cc3cccc(F)c3)ccn12 [GSK2297430],11
7,O=C(Nc1cccc(-c2nn3ncccc3c2-c2ccnc(Nc3cccc(C(F)(F)F)c3)n2)c1)c1c(F)cccc1F [GSK299495],68
8,Cc1c2ccc(N(C)c3ccnc(Nc4cccc(S(N)(=O)=O)c4)n3)cc2nn1Cc1ccccc1.Cl.Cl [GW787226],60
9,O=C(Nc1n[nH]c2cc(-c3cccc(F)c3)ccc12)C1CC1 [SB-735464],4
10,CCCCCc1nc2c(N)ncnc2n1CCCCC [SKF-97255],20
11,Cc1ccc(C(=O)NCC(N)=O)cc1-n1c(C)cc(OCc2ccc(F)cc2F)c(Br)c1=O,20
12,NCC(NC(=O)c1cc(-c2cn[nH]c2)c(-c2ccnc3[nH]ccc23)s1)c1ccccc1.O=C(O)C(F)(F)F.O=C(O)C(F)(F)F (stereo not drawn) [GSK1325775],0
13,COc1ccc(Nc2nccc(N3CCC(NC(=O)Nc4cccc(C(C)=O)c4)C3)n2)cc1 (stereo not drawn) [GSK1379731],1
14,COCCNC(=O)c1ccc(-c2cc(C(=O)NC3CC3)cc(F)c2C)cc1 [GW868318],1
15,COC(=O)Nc1nc2cc(Oc3ccc(NC(=O)Nc4cc(F)ccc4F)cc3)ccc2[nH]1.Cl [GW701424],0
16,O=C(c1ccc(-c2cc(-c3c[nH]nc3-c3ccccn3)ccn2)cc1)N1CCOCC1 [GW812171],0
17,NS(=O)(=O)c1cccc(-c2ccc3nccc(-c4cccc(S(N)(=O)=O)c4)c3c2)c1 [GW867253],1
18,CN1c2ccc(CNc3ccc(F)cc3)cc2-c2c(cnn2C)S1(=O)=O,27

row,SMILES,%Inh [%]
1,O=c1cc(N2CCOCC2)nc2n(Cc3cccc(C(F)(F)F)c3)ccn12 [GSK2297543],27
2,Nc1nccc(-c2c(-c3ccc(F)cc3)ncn2C2CCN(CC(F)(F)F)CC2)n1 [SB-236560],0
3,O=c1cc(N2CCOCC2)nc2n(Cc3cccc(Cl)c3Cl)c(C3CC3)nn12 [GSK2358994],0
4,Fc1ccc(-c2ncn(CCCN3CCOCC3)c2-c2ccccn2)cc1 [SB-211742],17
5,CC(C)Oc1ccc2c(-c3ccnc(Nc4ccc(N5CCN(C)CC5)cc4)n3)cnn2n1 [GW696155],10
6,COc1ccc(COc2cc(-n3cnc4ccccc43)sc2C(N)=O)cc1 [GSK1024304],26
7,C[C@@H](Oc1cc(-n2cnc3ccc(NC(=O)NC(C)(C)C)cc32)sc1C(N)=O)c1ccccc1Cl [GSK346294],34
8,Cl.Nc1ncnc2occ(-c3ccc(NC(=O)Nc4cc(C(F)(F)F)ccc4F)cc3)c12 [SB-707548],68
9,COc1cc2c(cc1OCCN1CCN(C)CC1)ncc1c3ccc(C#N)cc3[nH]c21,8
10,O=C(NCCNc1ccnc(Nc2ccc(F)cc2)n1)Nc1ccccc1F [GSK1379880],26
11,O=C(NCCNc1ccnc(Nc2ccc(F)cc2)n1)c1cc2ccccc2s1 [GSK1379874],36
12,COc1cc2ncn(-c3cc(OCc4sccc4Cl)c(C(N)=O)s3)c2cc1OC [GSK448459],23
13,Cc1cccc(-c2nc(-c3ccc(S(C)(=O)=O)cc3)sc2-c2ccncc2)c1,25
14,CCc1nc(-c2cccc(C)c2)c(-c2ccnc(NCc3ccccc3)c2)s1,0
15,c1ccc(-c2cc(-c3c[nH]nc3-c3ccccn3)ccn2)cc1 [GW576604],6
16,COc1cc(Nc2nccc(N3CCC(NC(=O)c4cccc(NC(C)=O)c4)C3)n2)cc(OC)c1OC (stereo not drawn) [GSK1379754],39
17,Cn1ccc2ncnc(Oc3ccc(NC(=O)Nc4ccncc4)c(Cl)c3)c21,3
18,Cl.Oc1cccc(Nc2ccnc3cc(-c4ccncc4)ccc23)c1 [GW494601],82
